Source: the supplement of paper PMC7411054
Structures can show the parent of a compound that is named as a salt.

Tests used:
Assay in all cases: phenotypically active (imaging signature differs from DMSO and reproducible) at any of 0.3-9 uM (binary (1 = active, 0 = inactive)); higher = active
Conditions in all cases: treatment time: 24 h
A549-ACTB-RAB5A = system: A549-ACTB-RAB5A
Outline: (§1)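 Fifteen gene-edited A549, HepG2 and WPMY1 reporter lines (BFP segmentation plus GFP and RFP/FusionRed markers) were treated at 0.3, 1, 3 or 9 µM for 24 h, four wells each, then imaged live. Live-cell features per well were normalised to DMSO control wells. Deviation required ≥3 of 4 wells beyond the 95th percentile of DMSO Euclidean distances, and reproducibility required median replicate Pearson correlation above the 95th percentile of non-replicates. Phenotypic activity needed both criteria.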

A549-CANX-COX4 = system: A549-CANX-COX4
Outline: as §1

A549-GM130-SQSTM1 = system: A549-GM130-SQSTM1
Outline: as §1

A549-TP53BP1-CLTA = system: A549-TP53BP1-CLTA
Outline: as §1

A549-TUBA1B-RELA = system: A549-TUBA1B-RELA
Outline: as §1

HepG2-ACTB-RAB5A = system: HepG2-ACTB-RAB5A
Outline: as §1

HepG2-CANX-COX4 = system: HepG2-CANX-COX4
Outline: as §1

HepG2-GM130-SQSTM1 = system: HepG2-GM130-SQSTM1
Outline: as §1

HepG2-TP53BP1-CLTA = system: HepG2-TP53BP1-CLTA
Outline: as §1

HepG2-TUBA1B-RELA = system: HepG2-TUBA1B-RELA
Outline: as §1

WPMY1-ACTB-RAB5A = system: WPMY1-ACTB-RAB5A
Outline: as §1

WPMY1-CANX-COX4 = system: WPMY1-CANX-COX4
Outline: as §1

WPMY1-GM130-SQSTM1 = system: WPMY1-GM130-SQSTM1
Outline: as §1

WPMY1-TP53BP1-CLTA = system: WPMY1-TP53BP1-CLTA
Outline: as §1

WPMY1-TUBA1B-RELA = system: WPMY1-TUBA1B-RELA
Outline: as §1

Measured: phenotypically active

O=C1N[C@@H]2[C@@H](O)[C@@H](O)[C@H](O)[C@@H](CO)N2C1=O [Kifunensine]
inactive: A549-ACTB-RAB5A 0 | A549-CANX-COX4 0 | A549-GM130-SQSTM1 0 | A549-TP53BP1-CLTA 0 | A549-TUBA1B-RELA 0 | HepG2-ACTB-RAB5A 0 | HepG2-CANX-COX4 0 | HepG2-GM130-SQSTM1 0 | HepG2-TP53BP1-CLTA 0 | HepG2-TUBA1B-RELA 0 | WPMY1-ACTB-RAB5A 0 | WPMY1-CANX-COX4 0 | WPMY1-GM130-SQSTM1 0 | WPMY1-TP53BP1-CLTA 0 | WPMY1-TUBA1B-RELA 0

O=[N+]([O-])c1cc([N+](=O)[O-])c(/C=C/c2ccc(Cl)c(Cl)c2)cc1/C=C/c1ccc(Cl)c(Cl)c1
inactive: A549-ACTB-RAB5A 0 | A549-CANX-COX4 0 | A549-GM130-SQSTM1 0 | A549-TP53BP1-CLTA 0 | A549-TUBA1B-RELA 0 | HepG2-ACTB-RAB5A 0 | HepG2-CANX-COX4 0 | HepG2-GM130-SQSTM1 0 | HepG2-TP53BP1-CLTA 0 | HepG2-TUBA1B-RELA 0 | WPMY1-ACTB-RAB5A 0 | WPMY1-CANX-COX4 0 | WPMY1-GM130-SQSTM1 0 | WPMY1-TP53BP1-CLTA 0 | WPMY1-TUBA1B-RELA 0

O=C(c1cccc(Br)c1)N1CCC(N2CCCC2)CC1 [UNC 926 hydrochloride]
inactive: A549-ACTB-RAB5A 0 | A549-CANX-COX4 0 | A549-GM130-SQSTM1 0 | A549-TP53BP1-CLTA 0 | A549-TUBA1B-RELA 0 | HepG2-ACTB-RAB5A 0 | HepG2-CANX-COX4 0 | HepG2-GM130-SQSTM1 0 | HepG2-TP53BP1-CLTA 0 | HepG2-TUBA1B-RELA 0 | WPMY1-ACTB-RAB5A 0 | WPMY1-CANX-COX4 0 | WPMY1-GM130-SQSTM1 0 | WPMY1-TP53BP1-CLTA 0 | WPMY1-TUBA1B-RELA 0

CC(C)(C)NS(=O)(=O)c1cncc(-c2cc(F)c3nc(N)nn3c2)c1
inactive: A549-ACTB-RAB5A 0 | A549-CANX-COX4 0 | A549-GM130-SQSTM1 0 | A549-TP53BP1-CLTA 0 | A549-TUBA1B-RELA 0 | HepG2-ACTB-RAB5A 0 | HepG2-CANX-COX4 0 | HepG2-GM130-SQSTM1 0 | HepG2-TP53BP1-CLTA 0 | HepG2-TUBA1B-RELA 0 | WPMY1-ACTB-RAB5A 0 | WPMY1-CANX-COX4 0 | WPMY1-GM130-SQSTM1 0 | WPMY1-TP53BP1-CLTA 0 | WPMY1-TUBA1B-RELA 0

CC(C)[N+](C)(CCOC(=O)C1c2ccccc2Oc2ccccc21)C(C)C [propantheline]
inactive: A549-ACTB-RAB5A 0 | A549-CANX-COX4 0 | A549-GM130-SQSTM1 0 | A549-TP53BP1-CLTA 0 | A549-TUBA1B-RELA 0 | HepG2-ACTB-RAB5A 0 | HepG2-CANX-COX4 0 | HepG2-GM130-SQSTM1 0 | HepG2-TP53BP1-CLTA 0 | HepG2-TUBA1B-RELA 0 | WPMY1-ACTB-RAB5A 0 | WPMY1-CANX-COX4 0 | WPMY1-GM130-SQSTM1 0 | WPMY1-TP53BP1-CLTA 0 | WPMY1-TUBA1B-RELA 0

CCCCC(=O)N(Cc1ccc(-c2ccccc2-c2nnn[nH]2)cc1)[C@H](C(=O)O)C(C)C [valsartan]
inactive: A549-ACTB-RAB5A 0 | A549-CANX-COX4 0 | A549-GM130-SQSTM1 0 | A549-TP53BP1-CLTA 0 | A549-TUBA1B-RELA 0 | HepG2-ACTB-RAB5A 0 | HepG2-CANX-COX4 0 | HepG2-GM130-SQSTM1 0 | HepG2-TP53BP1-CLTA 0 | HepG2-TUBA1B-RELA 0 | WPMY1-ACTB-RAB5A 0 | WPMY1-CANX-COX4 0 | WPMY1-GM130-SQSTM1 0 | WPMY1-TP53BP1-CLTA 0 | WPMY1-TUBA1B-RELA 0

O=c1[nH]cnc2c1ncn2[C@H]1CC[C@@H](CO)O1 [Didanosine]
inactive: A549-ACTB-RAB5A 0 | A549-CANX-COX4 0 | A549-GM130-SQSTM1 0 | A549-TP53BP1-CLTA 0 | A549-TUBA1B-RELA 0 | HepG2-ACTB-RAB5A 0 | HepG2-CANX-COX4 0 | HepG2-GM130-SQSTM1 0 | HepG2-TP53BP1-CLTA 0 | HepG2-TUBA1B-RELA 0 | WPMY1-ACTB-RAB5A 0 | WPMY1-CANX-COX4 0 | WPMY1-GM130-SQSTM1 0 | WPMY1-TP53BP1-CLTA 0 | WPMY1-TUBA1B-RELA 0

CC(=O)N[C@@H]1[C@@H](O[C@H](C)C(=O)O)[C@H](O)[C@@H](CO)O[C@@H]1O [Muramic acid, N-acetyl]
inactive: A549-ACTB-RAB5A 0 | A549-CANX-COX4 0 | A549-GM130-SQSTM1 0 | A549-TP53BP1-CLTA 0 | A549-TUBA1B-RELA 0 | HepG2-ACTB-RAB5A 0 | HepG2-CANX-COX4 0 | HepG2-GM130-SQSTM1 0 | HepG2-TP53BP1-CLTA 0 | HepG2-TUBA1B-RELA 0 | WPMY1-ACTB-RAB5A 0 | WPMY1-CANX-COX4 0 | WPMY1-GM130-SQSTM1 0 | WPMY1-TP53BP1-CLTA 0 | WPMY1-TUBA1B-RELA 0

COc1ccc(OC)c(C(O)CNC(=O)CN)c1 (stereo not given) [midodrine]
inactive: A549-ACTB-RAB5A 0 | A549-CANX-COX4 0 | A549-GM130-SQSTM1 0 | A549-TP53BP1-CLTA 0 | A549-TUBA1B-RELA 0 | HepG2-ACTB-RAB5A 0 | HepG2-CANX-COX4 0 | HepG2-GM130-SQSTM1 0 | HepG2-TP53BP1-CLTA 0 | HepG2-TUBA1B-RELA 0 | WPMY1-ACTB-RAB5A 0 | WPMY1-CANX-COX4 0 | WPMY1-GM130-SQSTM1 0 | WPMY1-TP53BP1-CLTA 0 | WPMY1-TUBA1B-RELA 0

O=C(O)CCCc1ccccc1 [Sodium 4-Phenylbutyrate]
inactive: A549-ACTB-RAB5A 0 | A549-CANX-COX4 0 | A549-GM130-SQSTM1 0 | A549-TP53BP1-CLTA 0 | A549-TUBA1B-RELA 0 | HepG2-ACTB-RAB5A 0 | HepG2-CANX-COX4 0 | HepG2-GM130-SQSTM1 0 | HepG2-TP53BP1-CLTA 0 | HepG2-TUBA1B-RELA 0 | WPMY1-ACTB-RAB5A 0 | WPMY1-CANX-COX4 0 | WPMY1-GM130-SQSTM1 0 | WPMY1-TP53BP1-CLTA 0 | WPMY1-TUBA1B-RELA 0

CC(=O)Nc1nnc(S(N)(=O)=O)s1 [acetazolamide]
inactive: A549-ACTB-RAB5A 0 | A549-CANX-COX4 0 | A549-GM130-SQSTM1 0 | A549-TP53BP1-CLTA 0 | A549-TUBA1B-RELA 0 | HepG2-ACTB-RAB5A 0 | HepG2-CANX-COX4 0 | HepG2-GM130-SQSTM1 0 | HepG2-TP53BP1-CLTA 0 | HepG2-TUBA1B-RELA 0 | WPMY1-ACTB-RAB5A 0 | WPMY1-CANX-COX4 0 | WPMY1-GM130-SQSTM1 0 | WPMY1-TP53BP1-CLTA 0 | WPMY1-TUBA1B-RELA 0
